Common to all, as to type: functional
Assay [1] addresses Solute carrier family 2, facilitated glucose transporter member 1 (Homo sapiens) (UniProt P11166). Description: ST_JUDE_LEISH: Cytotoxicity at 2uM final concentration against transgenic Leishmania Mexicana promastigotes LmGLUT1 that are glucose transport deficient and complemented with the human glucose transporter GLUT1. Activity is measured by DNA content using SYBR green in vitro.

The target of assay [2] is Hexose transporter 1 (Plasmodium falciparum) (UniProt O97467). Nature of the assay: ST_JUDE_LEISH: Cytotoxicity at 2uM final concentration against transgenic Leishmania Mexicana promastigotes LmPfHT that are glucose transport deficient and complemented with the Plasmodium falciparum hexose transporter. Activity is measured by DNA content using SYBR green in vitro.
Assay [3] has as its target Glucose transporter (Leishmania mexicana) (UniProt O61059). Nature of the assay: ST_JUDE_LEISH: Cytotoxicity at 2uM final concentration against transgenic Leishmania Mexicana promastigotes LmGT2 that are glucose transport deficient and complemented with the L. Mexicana glucose transporter 2. Activity is measured by DNA content using SYBR green in vitro.

The values below come from ChEMBL document CHEMBL3433997, “St. Jude Leishmania screening dataset” (2016).

Sequence of Solute carrier family 2, facilitated glucose transporter member 1 (Homo sapiens) (P11166 whole entry): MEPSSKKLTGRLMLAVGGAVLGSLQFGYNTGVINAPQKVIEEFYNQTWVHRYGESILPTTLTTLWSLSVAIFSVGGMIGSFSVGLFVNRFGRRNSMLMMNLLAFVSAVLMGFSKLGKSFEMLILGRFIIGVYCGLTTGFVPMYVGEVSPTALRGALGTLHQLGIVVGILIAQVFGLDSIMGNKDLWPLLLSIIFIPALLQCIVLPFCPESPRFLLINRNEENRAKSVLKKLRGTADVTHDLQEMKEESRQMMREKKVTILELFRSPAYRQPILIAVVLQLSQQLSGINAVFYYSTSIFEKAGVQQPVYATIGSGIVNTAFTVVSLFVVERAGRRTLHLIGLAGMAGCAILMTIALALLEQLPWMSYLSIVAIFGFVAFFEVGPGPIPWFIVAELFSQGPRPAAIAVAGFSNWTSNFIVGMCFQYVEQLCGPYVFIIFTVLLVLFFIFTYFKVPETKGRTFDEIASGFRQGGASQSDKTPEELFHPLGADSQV

The inhibition is the relative decrease from the control value, in per cent. Take `Fc1ccc2[nH]ccc(=NN=CC=Cc3ccccc3)c2c1`: the inhibition in assay [1] is 1.52%; in assay [2], 3%; in assay [3], -2.56%.
Take `COc1ccc(Cl)cc1NC(=O)Nc1cc(C)nc2ccccc12`: the inhibition in assay [1] was 7.32%; in assay [2], 12.8%; in assay [3], 2.81%.
On to `COc1ccc(-c2ccnc(-c3cccc(-c4ccccn4)n3)c2)cc1`, for which the inhibition came out at 7.03% in assay [1], 24.9% in assay [2] and 2.98% in assay [3].
As to `O=C(Nc1ccc(-c2cccc(-c3nc4cc(C(F)(F)F)ccc4[nH]3)c2)cc1)c1csnn1`, the values for the inhibition in assay [1], in assay [2] and in assay [3] were 16.1%, 23.4% and 14.2%, respectively.
For `C=Cc1cc(NC(=O)N2CCc3cc(OC)c(C(F)(F)F)cc32)cc(-c2cccnc2)c1` the same measures were 4.52%, -1.84% and -1.09%.
For `c1ccc(CN2CCC(NCc3ccc(-c4ccc(CNCc5cccnc5)cn4)cc3)CC2)cc1` the same measures were 3.27%, 2.84% and 3.77%.
For `O=C(/C=C/c1ccc(Cl)c(Cl)c1)N1CCCC(CCCN2CCC(c3c[nH]c4ccccc34)CC2)C1` (stereo not drawn) the same measures were 4.23%, 3.51% and -0.35%.
For the molecule `Oc1ccc(Cl)cc1CN1CCC2(CCCN(CC3CCC3)C2)C1` (stereo not drawn), the inhibition in assay [1] is -3%; in assay [2], -0.63%; in assay [3] it was 1.23%.
For `CCCCCCc1cc2cc(-c3csc(C=Cc4ccccc4)n3)c(=O)oc2cc1O`, in that order: 9.95%, 10.6% and 9.7%.
For `Cc1noc(C)c1-c1cccc(CNCc2ccc(-c3cccc(-c4nc5ccccc5[nH]4)c3)cc2)c1` the same measures were -0.68%, -1.65% and -4.01%.
For `FC(F)(F)c1ccccc1OCc1cc(-c2ccncc2)c(COc2ccccc2C(F)(F)F)cc1C1=CCNCC1`, in that order: 2.44%, 2.17% and 2.81%.
Regarding `O=C(Cc1ccccc1)NC1CCN(c2ccnc3cc(Cl)ccc23)C1` (stereo not drawn), the inhibition was determined as 2.05% in assay [1], 2.03% in assay [2] and 3.56% in assay [3].
For `O=C(NC1CCN(c2ccnc(Nc3ccc(F)cc3)n2)C1)c1cc2ccccc2s1` (stereo not drawn), in that order: 0.69%, 1.57% and 1.27%.
For `Nc1nc2c(c(=O)[nH]1)CN(S(=O)(=O)c1ccc(C(=O)N[C@@H](CCC(=O)O)C(=O)O)cc1)CC2`, in that order: -3.01%, -2.13% and -1.12%.
For `O=C(Nc1ccc(Cl)c(-c2nc3ccccc3[nH]2)c1)c1ccc(-c2ccc(Cl)cc2)o1` the same measures were 2.63%, 4.17% and 1.89%.
Consider `CN(C)CCOc1cc(NC(=O)Nc2cccc3c(-c4ccncc4)cccc23)ccc1I`, for which the figures for the inhibition in assay [1], in assay [2] and in assay [3] were 4.55%, 3.67% and 4.12%, respectively.
For `CC(C)Cn1ncc2c3c(N)nc(N)nc3ccc21`, the figures for the inhibition in assay [1], in assay [2] and in assay [3] were 4.46%, 5.97% and 4.36%, respectively.
For `Cc1cc(N(C)C2CCN(CC3CCCCC3)C2)nc(Nc2ccc(Br)cc2)n1` (stereo not drawn) the same measures were 2.84%, 4.85% and 2.06%.
Take `O=C(/C=C/c1ccc(Cl)cc1)NCCCCCN1CCC(C(=O)Nc2ccc(Cl)cc2)CC1`: the inhibition was -0.92% in assay [1], 0.51% in assay [2] and 2.24% in assay [3].
Turning to `CCOc1cc(C)ccc1N(C1CCN(CCCCNC(=O)c2ccc(-c3ccc(C(F)(F)F)cc3)cc2)CC1)S(=O)(=O)c1ccccc1`, the inhibition in assay [1] was 0.32%; in assay [2], 1.25%; in assay [3] it was -0.57%.
Take `Nc1nc(N)c2c(ccc3c2ccn3Cc2ccc(OCc3ccccc3)cc2)n1`: the inhibition in assay [1] was 2.4%; in assay [2], -1.46%; in assay [3], -0.6%.
`Cc1cccc(CN2CCN(c3ncc(C(=O)NC4CC4)cc3Cl)CC2)c1`: the inhibition is 4.67% in assay [1], 2.14% in assay [2] and 2.71% in assay [3].
For `OC(CN1CCN(c2cccc(Cl)c2)CC1)C(c1ccccc1)c1ccccc1` (stereo not drawn) the same measures were -1.02%, 2.99% and -2.94%.
For `Cc1cccc2nc(-c3ccc(-c4ccc(CN5CCN(CCO)CC5)cc4)s3)[nH]c12`, in that order: 10.6%, 8.8% and 7.69%.
For `N#Cc1ccc(N2CCN(Cc3ccc(-c4ccc(-c5nc6cc(F)ccc6[nH]5)s4)cc3)CC2)nc1` the same measures were 6.42%, 5.07% and 4.78%.
As to `c1cc(CN2CCCCC2)cc(-c2csc(-c3nc4ccccc4[nH]3)c2)c1`, the inhibition came to 5.65% in assay [1], 4.57% in assay [2] and 2.67% in assay [3].
For `O=c1cc(NCCNCc2cccc(-c3ccccc3)c2)[nH]c2ccccc12` the same measures were 4.41%, -0.15% and 1.64%.
For `O=C(Nc1ccc(-c2ccccc2)cc1)Nc1cccc(Cn2nc(Cl)c(N3CCCNCC3)cc2=O)c1` the same measures were 3.71%, 0.49% and 0.24%.
`Cc1c(C)n(Cc2ccccc2)c2ncnc(OC3CCN(CC(=O)NCC4CC4)CC3)c12`: the inhibition in assay [1] was determined as 1.84%; in assay [2] it was 0.12%; in assay [3], 0.21%.
For `OC(CNc1ccnc(Nc2ccccc2)n1)c1ccc(C(F)(F)F)cc1` (stereo not drawn), in that order: 5.97%, 5.69% and 1.23%.
For `O=C(NC1CCCC1)c1ccc(N2CCC(NCc3cccc(C(F)(F)F)c3)CC2)cc1`, in that order: -0.33%, -0.97% and 0.59%.
For `CN(C)CCOc1cc(NC(=O)/C=C/c2cccc3ccccc23)ccc1I` the same measures were 10.4%, 8.1% and 8.23%.
As for `COc1cccc2c(N/N=C/c3ccccc3[N+](=O)[O-])cc(C)nc12`, the inhibition in assay [1] worked out at 0.15%; in assay [2], 0.03%; in assay [3] it was 0.39%.
For `CO/C(=C\C=C\c1cc2cc(Cl)c(Cl)cc2[nH]1)C(=O)NCCCN1CCN(Cc2ccccc2)CC1` the same measures were 2.32%, 0.91% and 2.11%.
For `CCCCN1C(=O)C2CC(=O)CC(C3CCCCC3)C2C1=O` (stereo not drawn), in that order: 0.97%, 0.42% and 2.77%.
For `Cc1cc(-c2ccc(CNCc3ccsc3)cc2)ccc1S(=O)(=O)NCCN1CCCC1`, in that order: 61.3%, 21.9% and -0.36%.
